Assay results from PubChem BioAssay (NCI).
About 83,000 compounds went through this panel and 20% of them were active in at least one assay; those are over-represented in the sample as a whole.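 Values shown are percent growth following 48 h exposure of cells in 96-well plates to a single concentration of compound; below 10 was considered active.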 The source made the active and inactive calls.

tested on: NCI-H23 lung; experiment: NCI-60 one-dose screen, 48 h (100 = growth as untreated, 0 = no growth, -100 = all killed); settings: 10 µM unless noted

**Q.** With O=C(Nc1ccccc1)Nc1ncnc2c1ncn2-c1ccc(Cl)cc1 as the compound, how does the growth read?
**A.** 88.5% (inactive)

**Q.** Which growth does the source give for CC(C)c1ccc(C(=O)Nc2nc3ccc(O)c(CN(C)C)c3s2)cc1 here?
**A.** 88.9% (inactive)

**Q.** Cc1ccc(Nn2c(SCC(=O)Nc3nc(-c4ccccc4)cs3)nc(C)c2C)cc1 was tested. Which growth did it give?
**A.** 39.4% (inactive)

**Q.** N#CC(C#N)N=Nc1ccc(Br)cc1 was tested. Which growth did it give?
**A.** 24.6% (inactive)

**Q.** Which growth does the source give for CCN1C(=S)N(c2ccccc2)C2C1NN=c1s/c(=C3\C(=O)N(C(C)C)c4ccccc43)c(=O)n12 (centres undefined) here?
**A.** 75.4% (inactive)

**Q.** CSc1nc2ccccc2cc1/C=[N+](\[O-])c1ccccc1 was tested. Which growth did it give?
**A.** 70% (inactive)

**Q.** With CN1CCN(c2cc(Nc3cc(C4CC4)[nH]n3)nc(Nc3ccc(CC(=O)NCc4cccc(F)c4)cc3)n2)CC1 as the compound, how does the growth read?
**A.** 23.2% (inactive)

**Q.** How did the growth turn out when C=CCN=c1sc2c(n1NC(=O)c1cc3ccc1CCc1ccc(cc1)CC3)C(=O)c1ccccc1C2=O was run?
**A.** -34.1% (active)

**Q.** For Cn1cc(-c2csc(-c3cn(C(=O)OC(C)(C)C)c4ccc(Br)cc34)n2)c2ccnc(Cl)c21, which growth is on record?
**A.** 81.7% (inactive)

**Q.** CSc1oc(C)nc1[P+](c1ccccc1)(c1ccccc1)c1ccccc1 was tested. Which growth did it give?
**A.** 30% (inactive)

**Q.** Which growth does the source give for C=C1C(=O)O[C@H]2[C@H]1CC/C(Cn1cc(-c3ccccc3)nn1)=C\CC[C@@]1(C)O[C@@H]21 here?
**A.** -23.6% (active)

**Q.** With O=S(=O)(c1ccccc1)n1cc2c(c1)-c1nc(Nc3ncccn3)sc1CC2 as the compound, how does the growth read?
**A.** 61.9% (inactive)

**Q.** Which growth does the source give for Cc1[nH]c(C(=O)Nc2ccccc2OC2CCNCC2)c(Cl)c1Cl here?
**A.** 42.8% (inactive)

**Q.** How did the growth turn out when COc1ccc(-c2cc(-c3ccc(Cl)cc3)c(C#N)c(=O)n2Cc2ccc(C(=O)Nc3ccccc3N)cc2)cc1 was run?
**A.** 77.2% (inactive)

**Q.** For O=C(CN1CCCCC1)Nc1nc(-c2cc3ccccc3oc2=O)cs1, which growth is on record?
**A.** 109% (inactive)

**Q.** For Oc1ccc(Cl)cc1/C=N\NC(=S)N/N=C/c1cc(Cl)ccc1O, which growth is on record?
**A.** 50% (inactive)

**Q.** COC12C=C/C(=C(/C(=O)OCc3ccncn3)C(=O)CCCCCCCCC3(OC)C=C/C(=C(/C(=O)OCc4ccncn4)C(=O)CCCCCCCC1)O3)O2 was tested. Which growth did it give?
**A.** -37.2% (active)

**Q.** Which growth does the source give for COc1ccc2c(c1)N(CCO)C1=C(C(=O)OC1)C2c1cccc(F)c1 (centres undefined) here?
**A.** 25.6% (inactive)

**Q.** With CC(=O)Oc1ccc(/C(=C(\C)c2ccc(Cl)cc2)c2ccc(OCCN3CCCCC3)cc2)cc1 as the compound, how does the growth read?
**A.** 46.9% (inactive)

**Q.** With O=C(N(c1ccccc1)c1ccccc1)n1cc(I)c2nc(Cl)nc(Cl)c21 as the compound, how does the growth read?
**A.** 72.6% (inactive)

**Q.** With N#Cc1nc(-c2ccccc2)oc1S(=O)(=O)N1CCN(c2ccccc2)CC1 as the compound, how does the growth read?
**A.** 74.9% (inactive)

**Q.** Which growth does the source give for Cc1ccc(NC(=O)c2sc3nc(C)c(Br)c(C)c3c2N)cc1 here?
**A.** 73.8% (inactive)

**Q.** With O=C(CN1C(=O)S/C(=C\C(Cl)=C\c2ccccc2)C1=O)NCCc1ccc(O)cc1 as the compound, how does the growth read?
**A.** 40.2% (inactive)

**Q.** How did the growth turn out when O=C(/C=C/c1cn(-c2ccccc2)nc1-c1ccc(Cl)cc1)c1ccc(F)cc1 was run?
**A.** 69.9% (inactive)

**Q.** CCOC(=O)c1c(NC(=O)c2cccc(C(F)(F)F)c2)sc2c(CN(C)C)c(O)ccc12 was tested. Which growth did it give?
**A.** 93.1% (inactive)

**Q.** Which growth does the source give for N#Cc1c(-c2ccccc2)cc(-c2ccc(Nc3nc(Nc4ccc(Cl)cc4)nc(Nc4ccc(Cl)cc4)n3)cc2)nc1N here?
**A.** 39.2% (inactive)

**Q.** Which growth does the source give for O=C(/C=C/c1cccs1)Nc1ncc(Cc2ccccc2F)s1 here?
**A.** 47.5% (inactive)

**Q.** For O=S(=O)(Nc1cc(Cl)ccc1Cl)c1ccc(-c2cnc(C3CC3)o2)cc1, which growth is on record?
**A.** 52.8% (inactive)

**Q.** For CCOC(=O)c1ccc2c(c1)nc(-c1ccccc1)n2C1CCCCC1, which growth is on record?
**A.** 90.3% (inactive)

**Q.** For CC(=O)N1N=C(c2ccc(C(F)(F)F)c(F)c2)CC1c1[nH]c(C)c(C(=O)NCC(F)(F)F)c1C (centres undefined), which growth is on record?
**A.** 78.8% (inactive)

**Q.** How did the growth turn out when O=C(CN1C(=O)S/C(=C\c2ccccc2)C1=O)Nc1ncc(Cc2ccccc2Cl)s1 was run?
**A.** 102% (inactive)

**Q.** COc1cc(OCc2cccc(Br)c2C)cc(OC)c1C=O was tested. Which growth did it give?
**A.** 75.7% (inactive)

**Q.** For COc1cc(NS(=O)(=O)c2ccc(-c3cnc(C4CC4)o3)cc2)ccc1F, which growth is on record?
**A.** 33.6% (inactive)

**Q.** With COC1=CC(c2ccc[nH]2)=N/C1=C\c1[nH]c(C)c(CC(=O)OCc2ccccc2)c1CCC(=O)OCc1ccccc1 as the compound, how does the growth read?
**A.** -12.6% (active)

**Q.** For Clc1cccc(Nc2ncnc3ccc(-c4cnc5[nH]ccc5c4)cc23)c1, which growth is on record?
**A.** 84.4% (inactive)

**Q.** For COc1cc2ncnc(Nc3ccc(F)c(Cl)c3)c2cc1OCC(=O)N1CCN(c2ccccc2)CC1, which growth is on record?
**A.** 88% (inactive)

**Q.** Which growth does the source give for O=C1Nc2ccccc2/C1=C/c1nc2ccccc2c(=O)[nH]1 here?
**A.** 75.8% (inactive)

**Q.** CNc1nnc2n(-c3ccccc3)c(=O)c3cnn(-c4ccccc4)c3n12 was tested. Which growth did it give?
**A.** 95.8% (inactive)

**Q.** For C=C1C(=O)O[C@H]2[C@H]1CC/C(COC(=O)c1cc3ccccc3s1)=C\CC[C@@]1(C)O[C@@H]21, which growth is on record?
**A.** -46.4% (active)
